Compound activity deposited in PubChem by National Center for Advancing Translational Sciences (NCATS).
GLS inh – qHTS for Inhibitors of Glutaminase (GLS) | Glutaminase kidney isoform, mitochondrial (Homo sapiens), O94925 | GLS enzymatic activity, qHTS titration | Potency, µM (series often up to 45.5 µM), without a hit: at the highest dose activity change, negative = inhibition, most hits filed as inhibitors | 410,000 tested, 0.21% active | AID 624170, 2012; note: % is set by controls: 0 for no effect and ±100 for the full control effect
Target sequence (O94925 whole entry, looked up, canonical isoform): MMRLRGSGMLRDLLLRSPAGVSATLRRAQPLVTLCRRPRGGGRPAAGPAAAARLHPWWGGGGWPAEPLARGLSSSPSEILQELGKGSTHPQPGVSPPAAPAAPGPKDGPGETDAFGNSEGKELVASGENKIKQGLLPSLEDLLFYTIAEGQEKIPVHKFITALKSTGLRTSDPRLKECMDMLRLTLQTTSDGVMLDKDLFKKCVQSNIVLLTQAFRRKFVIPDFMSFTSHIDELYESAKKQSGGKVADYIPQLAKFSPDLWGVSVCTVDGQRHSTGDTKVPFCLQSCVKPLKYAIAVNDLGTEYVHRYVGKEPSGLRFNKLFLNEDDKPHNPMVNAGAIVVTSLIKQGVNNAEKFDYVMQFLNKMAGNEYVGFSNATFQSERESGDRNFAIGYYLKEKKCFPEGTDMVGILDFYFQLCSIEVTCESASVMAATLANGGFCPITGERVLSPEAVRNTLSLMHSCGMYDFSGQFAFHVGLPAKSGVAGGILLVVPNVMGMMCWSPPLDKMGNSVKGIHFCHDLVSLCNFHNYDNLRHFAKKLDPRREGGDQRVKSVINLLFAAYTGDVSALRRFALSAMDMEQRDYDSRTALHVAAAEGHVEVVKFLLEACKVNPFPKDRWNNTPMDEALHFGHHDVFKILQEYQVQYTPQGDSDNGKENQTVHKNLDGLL
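Human kidney-isoform GLS in 45 mM KH2PO4 pH 8.2, 0.02% Tween-20, with compound, started with 1mM L-Glutamine (added stock). Glutamate oxidase/HRP/Amplex red coupled fluorescence read at start and after 30 min at RT.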
PTHR1 ag – qHTS for PTHR1 Agonists: Primary Screen; Parathyroid hormone/parathyroid hormone-related peptide receptor (Homo sapiens), Q03431; HEK293 GP2 PTHR1 cells, GloSensor cAMP luminescence, 1 h; Potency, µM (highest dose often 115 µM), inactives show at the highest dose activation, usual class: activators; 410,000 tested, 0.075% active; note: nearly all actives have a fitted effect of over 55% in size
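HEK-293-derived GP2 cells expressing PTHR1 and a GloSensor cAMP reporter, 3,000/well, plated overnight, given luciferin plus IBMX (each 0.5 mM as added) for 1 h at 37 °C, then compound for 1 h at 37 °C. Luminescence was read after 15 min at room temperature.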
GRP78 ERSR act – qHTS for Inducers of the Endoplasmic Reticulum Stress Response (ERSR) in Human Glioma: qHTS; U87-MG GRP78 promoter luciferase reporter, 16 h; Potency, µM, without a hit: at the top dose activation, usual class: activators; 420,000 tested, 0.02% active; AID 602332, 2012; note: series mostly up to about 76 µM; % of control where 0% means no effect; nearly all actives have a fitted effect of over 35% in size
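ERSR induction read as luciferase luminescence (Bright-Glo, 10 min at room temperature) in stably transfected human U87-MG glioma cells exposed to compounds for 16 h, using GRP78 as sensor.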
GLP-1R agonist – qHTS of GLP-1 Receptor Agonists | HEK293 GLP-1R CRE-luciferase, luminescence, 4-6 h; cells express a hypersensitive GLP-1R form | Potency, µM (titrated, usually from 45.6 µM), for the others: at the top dose activation, most hits filed as activators | 380,000 tested, 0.007% active | AID 624172, 2012; note: % of control where 0% means no effect
GLP-1R inv ag – qHTS of GLP-1 Receptor Inverse Agonists (Inhibition Mode); HEK293 GLP-1R CRE-luciferase, luminescence, 24 h; GLP-1R form is constitutively active; 410,000 tested, 1.6% active; AID 624417, 2012; Potency, µM (series often up to 38.3 µM), for the others: at the highest dose activity change, negative = inhibition, hits mostly inhibitors; Glucagon-like peptide 1 receptor (Homo sapiens), P43220; note: % is set by controls: 0 for no effect and ±100 for the full control effect; nearly all actives have a fitted effect of over 55% in size
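Constitutively active GLP-1R drives a cAMP-responsive luciferase in stably transfected HEK293 cells; test compounds are added after overnight (12 h) attachment and left 24 hr, and signal loss in luminescence marks inhibition.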
ALOX12 inh – Primary qHTS assay for inhibitors of human arachidonate 12S-lipoxygenase (ALOX12): Round 2 | purified 12hLO, xylenol orange hydroperoxide absorbance | Potency, µM (top dose mostly 108 µM), inactives show top-dose activity change, negative = inhibition, usual class: inhibitors | 580,000 tested, 1.1% active | AID 1671190, 2021; note: % is set by controls: 0 for no effect and ±100 for the full control effect
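Hydroperoxide product was detected by ferrous iron/xylenol orange as the 573 to 405 nm absorbance ratio. Arachidonic acid at 40 uM (final) was turned over for 30 min at room temperature by 150 nM human 12hLO, pH 7.0 Hepes buffer, after 15 min compound preincubation.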
The depositor's hits bear a star; ! = a repeat was not active; [ ] = dose if it differs, or a comment. Rows were chosen to be rich in hits. Some 2.3% of all compounds tested hit in one or more screens of this group. Calls come from the whole dose curve; as a rule, active = well fitted curve in the direction sought with a large enough effect; inconclusive = small, poorly fitted or top-dose-only effect, or another doubt; inactive = no such curve, though single readings can be large; an effect the other way counts as inactive or inconclusive. Potency is the fitted concentration of half-maximal effect.

Screening CCN(CC(=O)NC(C)(C)C)C(=O)c1ccc(C#N)cc1 returned ALOX12 inh 51%.
`CC1CCCCC1NC(=O)/C=C/c1cccs1` (configuration not stated) gave ALOX12 inh 16%.
For CCN(C(=O)c1ccc(C)c(Br)c1)c1ccccc1 the results were GLS inh -1%, PTHR1 ag inactive, GRP78 ERSR act -1%, GLP-1R agonist 10%, GLP-1R inv ag 10µM* and ALOX12 inh 0%.
For COc1cccc(/C=C(/C(=O)OCC(=O)NC2CCCC(C)C2C)c2ccccc2)c1 (configuration not stated) the results were GLS inh 11%, PTHR1 ag -23%, GRP78 ERSR act -4%, GLP-1R agonist 10%, GLP-1R inv ag 10µM* and ALOX12 inh 6%.
COc1cccc(CNc2nc3cc(C(C)=C(C)C)sc3c(=O)n2C)c1 was read as GLS inh -3%, PTHR1 ag -68%, GRP78 ERSR act 1%, GLP-1R agonist 9%, GLP-1R inv ag inconclusive and ALOX12 inh 10µM*.
Screening CCOC(=O)C(C)NC(=O)c1ccccc1 (configuration not stated) returned ALOX12 inh -23%.
Screening COc1ccc(-c2nnc(CSc3nc(C)c(C)n3C3CCCC3)o2)cc1 returned ALOX12 inh 12%.
`COc1cc(/C=C/c2nc(C#N)c(NCCCn3ccnc3)o2)cc(OC)c1OC` gave ALOX12 inh 18%.
Screening CCN(CCNC(=O)C1CCN(Cc2nc(-c3ccc(Cl)cc3)oc2C)CC1)c1ccccc1 returned GLS inh 16%, PTHR1 ag -3%, GRP78 ERSR act -4%, GLP-1R agonist -5%, GLP-1R inv ag 2.5µM* and ALOX12 inh -5%.
[2H]c1c([2H])c([2H])c(C(=O)c2sc(N3CCCCCC3)nc2-c2ccccc2)c([2H])c1[2H] was read as GLS inh 3%, PTHR1 ag -21%, GRP78 ERSR act 0%, GLP-1R agonist 1%, GLP-1R inv ag inconclusive and ALOX12 inh 0%.
`C#CC(=O)N(c1cccc(OC)c1)C(C(=O)NC1CCCC1)c1cccs1` (configuration not stated) gave GLS inh 37%, PTHR1 ag -29%[57.5 µM], GRP78 ERSR act -11%, GLP-1R agonist -4%, GLP-1R inv ag 3.2µM* and ALOX12 inh -5%.
`C=CCn1c(SCC(=O)NCCCC)nc2scc(-c3ccco3)c2c1=O` gave GLS inh -13%, PTHR1 ag inactive, GRP78 ERSR act -5%, GLP-1R agonist 17%, GLP-1R inv ag -24% and ALOX12 inh inconclusive.
COc1cc(/C=C2\SC(c3ccc(C)cc3)=NC2=O)ccc1O was read as GLS inh 0%, PTHR1 ag -64%, GRP78 ERSR act 0%, GLP-1R agonist 0%, GLP-1R inv ag 24% and ALOX12 inh 6.3µM*.
Screening COc1ccc(-c2[nH]c(-c3ccccc3)nc2SCC(=O)NC2CCCC2)cc1 returned GLS inh -14%, PTHR1 ag -6%, GRP78 ERSR act -3%, GLP-1R agonist 2%, GLP-1R inv ag 10µM*! and ALOX12 inh -5%.
Screening CN1c2cc(C(=O)Nc3cccc(Cl)c3)ccc2C(=O)N2CCCCC21 (configuration not stated) returned ALOX12 inh 34%.
CO/N=C\CC(=O)Nc1ccc(Oc2ccccc2)cc1 was read as GLS inh 6%, PTHR1 ag -7%, GRP78 ERSR act -3%, GLP-1R agonist 10%, GLP-1R inv ag 1.3µM* and ALOX12 inh -14%.
c1ccc2oc(-c3csc(NCC4CCCO4)n3)cc2c1 (configuration not stated) was read as GLS inh -13%, PTHR1 ag -41%, GRP78 ERSR act -6%, GLP-1R agonist -1%, GLP-1R inv ag 5%[0.307 µM] and ALOX12 inh inconclusive.
Screening Cc1ccc(C(C)C)c(OCCOCCN2CCNCC2)c1 returned GLS inh 0%, PTHR1 ag -6%, GRP78 ERSR act -1%, GLP-1R agonist -1%, GLP-1R inv ag -74% and ALOX12 inh 1%.
`Cc1c(OC(=O)c2ccccc2Cl)cccc1OC(=O)c1ccccc1Cl` gave ALOX12 inh -11%.
`CC(C)Cn1c(-c2ccc(Br)cc2)c[nH]c1=S` gave GLS inh -22%, PTHR1 ag -25%, GRP78 ERSR act -3%, GLP-1R agonist 15%, GLP-1R inv ag 10µM* and ALOX12 inh 35µM*.
Screening Cc1ccc(NCc2ccc(O)c3ncccc23)cc1C returned GLS inh 1%, PTHR1 ag inactive, GRP78 ERSR act 0%, GLP-1R agonist 4%, GLP-1R inv ag 2% and ALOX12 inh inconclusive.
`COc1ccc(S[C@@H](CCN2CC[C@H](C)CCC2=O)c2ccccc2)cc1` gave GLS inh -4%, PTHR1 ag -92%, GRP78 ERSR act -1%, GLP-1R agonist 4%, GLP-1R inv ag 10µM* and ALOX12 inh -11%.
Screening Cc1ccccc1NC(=O)OCc1cccnc1Sc1ccc(Cl)cc1 returned GLS inh -2%, PTHR1 ag -29%, GRP78 ERSR act -3%, GLP-1R agonist 4%, GLP-1R inv ag -25% and ALOX12 inh 81%.
`CC(C)[C@H](CO)N(Cc1cccc(F)c1)c1nc(Nc2cccc(Cl)c2)c2ncn(C(C)C)c2n1` gave GLS inh -4%, PTHR1 ag inactive, GRP78 ERSR act 0%, GLP-1R agonist 2%, GLP-1R inv ag 4µM* and ALOX12 inh 1%.
Screening COc1ccc(C(C)(O)c2nc(-c3ccoc3)cs2)cc1 (configuration not stated) returned GLS inh 0%, PTHR1 ag inactive, GRP78 ERSR act -1%, GLP-1R agonist -2%, GLP-1R inv ag -16% and ALOX12 inh 28µM*.
Screening CN(Cc1ccco1)C(=O)CCc1ncc(-c2c(F)cccc2F)o1 returned ALOX12 inh 14%.
Screening COc1ccc2nc(N3C(=O)C(O)=C(C(=O)c4ccco4)C3c3ccc(C)o3)sc2c1 (configuration not stated) returned GLS inh 10µM*, PTHR1 ag -50%, GRP78 ERSR act 1%, GLP-1R agonist 13%, GLP-1R inv ag -25% and ALOX12 inh inconclusive.
`CCOC(=O)Cc1csc(N/N=C\c2cccc(Br)c2)n1` gave GLS inh 20µM*, PTHR1 ag -6%, GRP78 ERSR act -9%, GLP-1R agonist 15%, GLP-1R inv ag inconclusive and ALOX12 inh -14%.
For CN(C)N1C(=O)CC(c2c(F)cccc2Cl)C2=C1CC(C)(C)CC2=O (configuration not stated) the results were ALOX12 inh 31%.
